Data reported in ChEMBL document CHEMBL3988442, “University of Dundee, Small-Polar-MMV Screening Library” (2021).
The campaign covered roughly 48,000 compounds. About 13,000 (27%) showed an effect of 50% or more. This is one part of the list.

Test system: Wolbachia pipientis
Experiment: Anti-Wolbachia Cell-Based Screen
Assay type: functional
Design: scale not given: in the data most compounds retested in dose-response had high values
Conditions: 5 µM

Structure (SMILES) | Percent Effect [%]
COc1ccccc1CC(=O)N1CC[C@H](O)[C@]2(CCCO2)C1 | 123.7
CN(C)c1ncccc1CNC(=O)NCC(c1cccs1)N(C)C (stereo not drawn) | 101.5
CCCn1nc2c(cc1=O)CN(CC(=O)Nc1cc(C)no1)CC2 | -28.4
Cc1n[nH]c(C2CN(C(=O)CCc3ccsc3)CCO2)n1 (stereo not drawn) | -9.569
COCCN1CCC(CN(CC2CCCO2)C(=O)COC)CC1 (stereo not drawn) | -4.712
CN(CC(=O)NC(Cc1ccsc1)c1cccnc1)Cc1cccnc1.Cl (stereo not drawn) | 75.58
CC(c1ccc(C(F)(F)F)cc1)N1CCN(CCS(C)(=O)=O)CC1 (stereo not drawn) | -14.82
O=C(COc1ccc(F)cc1)N1CCO[C@H]2[C@@H](OCC3CC3)CC[C@@H]21 | 107
CC(C)N1CC2(CCCN(Cc3noc(C4CCCC4)n3)C2)CCC1=O (stereo not drawn) | 0.7717
COCC(c1ccccn1)N(C)C(=O)c1cc(-c2ccccc2O)n[nH]1 (stereo not drawn) | -8.202
Cc1cc(C(=O)Nc2ccc(N3CCCC3)cn2)ccc1-n1cncn1 | -6.985
CCO[C@@H]1CCN(C(=O)c2ccc[nH]2)[C@@H]1Cc1cccnc1.O=C(O)C(F)(F)F | 0.6367
CCNC(=O)C1CCCN(Cn2nc(C(C)(C)C)ccc2=O)C1 (stereo not drawn) | 2.332
Cc1nnc(CN2CCCC(CCc3ccccc3C(F)(F)F)C2)o1 (stereo not drawn) | 7.283
Cc1ccc(CN(C)C(=O)c2cc3c(c(S(N)(=O)=O)c2)CCC3)o1 | -13.85
O=C(O)CC(O)(CC(=O)O)C(=O)O.c1ccc([C@@H]2CN(Cc3cccnc3)C[C@H]2c2cc[nH]n2)cc1 | 104
CC(C)c1cccc(N2CCCC3(CCC(=O)N(C4CC4)C3)C2)n1 (stereo not drawn) | 105.3
Cn1ccnc1CNc1c(F)cccc1-n1cccn1 | -3.206
Cc1nn(C)c(C)c1-c1ccc(=O)n(C(C)C(=O)NC(C)(C)C)n1 (stereo not drawn) | 122.1
CSCC(C)N(C)S(=O)(=O)c1ccc(Cl)cc1C#N (stereo not drawn) | -5.71
Cc1ccc(C(=O)Nc2ccc(S(=O)(=O)/N=C3\CCCN3C)cc2)s1 | 80.8
CC(C)CN(Cc1ccc(O)c(C(=O)O)c1)Cc1ccccn1 | -5.995
CC(C)c1cc(C(=O)N2CCc3ccccc3C2C(=O)O)n(C)n1 (stereo not drawn) | 5.563
CN1CCC(N2CCOC[C@H]2c2nc(C(C)(C)C)c[nH]2)CC1 | -19.67
CN1C[C@@H]2CN(C(=O)NCc3cccc(F)c3)CCC[C@]2(C(=O)O)C1.O=C(O)C(F)(F)F | -0.5828
CSc1cccc(CN(C)C(=O)CN2CCN(c3ncccn3)CC2)c1 | -6.038

Structure (SMILES) | Percent Effect [%]
O=C(O)c1ccnc(-c2ccnc(NCCc3ccc(F)cc3)n2)c1 | -8.109
Cc1nc(C)c(C)c(NCCSc2ccccn2)n1 | -2.821
Cn1nc2c(cc1=O)CN(Cc1nc(-c3cccs3)no1)CC2 | -4.413
Cc1cnn(CC2CCCN2C(=O)Cc2c(C)noc2C)c1 (stereo not drawn) | 123.7
CCCC(=O)N1CC[C@@H]2[C@H](CC1)N(Cc1cccnc1)CCS2(=O)=O.O=C(O)C(F)(F)F.O=C(O)C(F)(F)F | -5.055
O=C(NCc1cc(O)ncn1)C1COc2ccccc2C1 (stereo not drawn) | -5.183
Cc1csc2c(N3CCC(NCCCc4ccncc4)CC3)ncnc12 | -7.721
Cc1ccc(C(=O)N2C[C@@H]3CN(c4ncccn4)C[C@@H]3C2)cn1 | 1.13
O=C1CCC(C(=O)N2CCC(Cn3cc(C4CCCC4)nn3)CC2)=NN1 | -1.401
O=C(O)C(F)(F)F.c1cnc(N2C[C@H]3CCN(CC4CC4)C[C@H]3C2)cn1 | 93.44
Cc1csc(CNC(=O)NCc2ccc3c(c2)OCCO3)n1 | -13.77
CCOC(=O)N1CCC(Oc2ccc(C(F)(F)F)cn2)CC1 | 91.75
NC(=O)CCn1cc(CNCCCc2ccncc2)c2ccccc21 | -11.7
CCCNC(=O)c1cc(Br)cc(S(=O)(=O)N2CCOCC2)c1F | -12.55
COC1CCN(S(=O)(=O)N2CC(c3ccccc3)C(C)(C)C2)CC1 (stereo not drawn) | 17.09
CC(=O)NCCC1CCCCN1S(=O)(=O)c1cccc(Cl)c1 (stereo not drawn) | 153.7
O=C(NC[C@H]1OC[C@@H](NC2COC2)[C@@H]1O)Nc1ccccc1 | 4.366
Cn1cc(CNc2ccc(CCN3CCC(C(N)=O)CC3)cc2)cn1 | -15.36
CCSCCN1CCCN(S(C)(=O)=O)CC1 | 101
CCC(O)c1nc2c([nH]1)CC(C)(C)CNC2=O (stereo not drawn) | 130.2
Cc1nn(C)c(Cl)c1C1CCCN1C(=O)c1ccc2c(c1)OCO2 (stereo not drawn) | 4.266
CN(C)c1cc(C(=O)N2CCCN(Cc3nccn3C)CC2)ccn1 | 107
O=C(C1CC1)N1C[C@H]2CCCN(S(=O)(=O)c3cccc(F)c3)[C@H]2C1 | 149
CN1CCc2c(CNc3ncccn3)n[nH]c2C1.O=C(O)C(F)(F)F | -10.34
CCOCc1cnc2n1CCN(C(=O)c1ccoc1C)C2C (stereo not drawn) | 98.54
CCc1ncc2c(n1)CN(CC(=O)N1CCc3sccc3C1)CC2 | 0.7848

Structure (SMILES) | Percent Effect [%]
Cc1cc(-c2ccc(=O)n(C3CCN(C(=O)C4CCC4)CC3)n2)c(C)o1 | 91.93
O=c1[nH]c2c(c(=O)n1C1CCCCC1)CCC2NCCc1ccccc1 (stereo not drawn) | 24.49
O=C1CC2(CCCC2)C(=O)N1CC(O)COCc1ccccc1F (stereo not drawn) | -41.58
COc1ccc(C(=O)N2CCC(c3nccn3C(C)C)CC2)cc1OC | -4.969
CCc1nc(NC2CCN(CC(=O)NC3CC3)CC2)c2cnn(C)c2n1 | 85.47
CCCC(C)N(C)Cc1nnc(-c2ccco2)o1 (stereo not drawn) | -4.256
Cc1ccc(C(=O)NC(CN2CCCC2=O)c2ccccc2)c(=O)[nH]1 (stereo not drawn) | -15.69
CN1CCOC(C(=O)Nc2nc(-c3ccc4c(c3)CCC4)n[nH]2)C1 (stereo not drawn) | -12.56
CC1(C)C[C@H](CCNC(=O)c2ccncc2)c2ccccc2O1 | 152.5
CCOC(C)c1nc(CN2CCC(NC(C)C)CC2)cs1 (stereo not drawn) | 9.562
CN(Cc1ccc(Cl)c(F)c1)C(=O)CCc1ccncc1 | 0.9629
N#Cc1ccc(F)c(CN2CCCC2Cn2cnc3ccccc32)c1 (stereo not drawn) | -5.507
O=C(c1ccc(C2CCCN2C(=O)c2ccoc2)s1)N1CCOCC1 (stereo not drawn) | -19.01
CC(C)c1nn(C)c(N2CCOCC2)c1CNCC(=O)N(C)C | -5.66
Cc1csc(CNC(=O)Nc2ccc3c(c2)OCO3)n1 | 95.91
CC(C)NC(=O)CN(C)C(=O)c1c(Br)c2ccccc2n1C | -8.15
Cc1nc2c(c(N3CCC(CN4CCCC4=O)CC3)n1)CCNCC2 | -1.611
CCc1nc(C)c(C(=O)NCCN2CCCC2)s1 | 119.2
Cn1c(CN2CCCC2c2noc(C3CC3)n2)cc(=O)n(C)c1=O (stereo not drawn) | -13.43
N#Cc1ccc(NCCCOCC2CCOC2)c(F)c1 (stereo not drawn) | -19.41
COc1ccc([C@@H]2CN(Cc3ccncc3)C[C@H]2c2cc[nH]n2)cc1.O=C(O)CC(O)(CC(=O)O)C(=O)O | 69.64
Cc1[nH]ncc1C(=O)NCC1CCC2(CC1)OCCO2 | -7.861
CCCS(=O)(=O)N[C@H]1CN(c2ncccc2C(N)=O)C[C@@H]1C(C)C | -5.813
CCOCC(=O)NCc1cc(C2CC2)n(C2CCCC2)n1 | 2.551
Cn1ccnc1CN1CCC2(CC1)COCCN(c1ncccn1)C2 | 118.1
COCCN(Cc1cccnc1)c1nc(C)nc2oc(C)nc12 | 1.02

Structure (SMILES) | Percent Effect [%]
COc1ccc2[nH]c(C(=O)NCC3(N)CCCC3)cc2c1 | 112.8
COc1ccc(NC(=O)NCc2cccc(N(C)C)n2)c(Cl)c1 | 3.933
CCC(C(=O)NC(C)(C)C)n1cccc(OC)c1=O (stereo not drawn) | -8.788
O=C1NCC2(CCCN(C(=O)Nc3cccc(-c4cscn4)c3)CC2)O1 (stereo not drawn) | -23.17
CCO[C@H]1C[C@@H](O)C12CCN(S(=O)(=O)c1ccccc1OC)CC2 | -9.049
CC(C#N)CN(C)C(=O)CCNC(=O)C(C)(C)C (stereo not drawn) | 107.7
CC(C)C(c1cccnc1)N(C)C(=O)Cc1c(F)cccc1F (stereo not drawn) | 1.062
CCOC1COC2(CCN(S(=O)(=O)c3ccc(F)cc3)CC2)C1 (stereo not drawn) | -48.73
COc1ccc2cccc(CC(=O)NCCc3n[nH]c(=O)[nH]3)c2c1 | -7.606
CCN1CCOC(CNCc2ccc(C)s2)C1 (stereo not drawn) | 96.42
CC(C)(C)c1ncc(CNc2ccccc2Cn2cncn2)s1 | 1.316
CCN1CCCC(CNC(=O)CCc2ccc(OC)c(F)c2)C1 (stereo not drawn) | -5.052
Cc1cc(C)n(CC2CCCCN2CC(=O)Nc2nncs2)n1 (stereo not drawn) | -4.796
Cc1ccnc(NC(=O)CCNC(=O)c2ccccc2Cl)c1 | 8.062
Cc1ccc2ncnc(N3CCOCC3c3c(C)nn(C)c3C)c2c1 (stereo not drawn) | -2.563
Cc1oc(C)c(C(=O)NCc2ccccn2)c1C | -10.25
COCCn1cnnc1CN(C)c1nc(N)ncc1C | 15.34
Nc1nc(CN2CCOC(Cn3cccn3)C2)nc2ccccc12 (stereo not drawn) | 54.57
CSCCC(=O)N1CCN(CC(C)O)CC1 (stereo not drawn) | -18.5
Fc1ccccc1-c1noc2c1CN(CC1CC1)CC2 | -13.76
CCN(Cc1nccn1C)C(=O)c1ccc(NCc2ccc(C)o2)nc1 | 12.06
CCc1cc(NC(CCO)c2ccc(OC)cc2)n2nccc2n1 (stereo not drawn) | 6.902
CN(CCc1ccccn1)C(=O)C(c1cccnc1)N1CCOCC1 (stereo not drawn) | 2.073
Cc1nc(CN2CCCN(C(=O)COCC3CC3)CC2)cs1 | 18.11
Cc1nnc(NCC(c2ccco2)N2CCCC2)c(C#N)c1C (stereo not drawn) | -0.3665
